Growth inhibition data for five molecules are collected here from PubChem BioAssay (NCI).

About 79,000 compounds went through this panel and 15% of them were active in at least one assay; those are over-represented in the sample as a whole. A number with no mark means an inactive call. Active and inactive are the calls of the source. No stated cut-off is given here; in the data, active means growth inhibition above about 70%; inactive means the rest.

Experiment [1] is described as follows: NCI Yeast Anticancer Drug Screen. Data for the rad50 strain (AID 155).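 Further: 0% = growth of vehicle-only cultures of the same strain.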 Particulars: S. cerevisiae rad50 strain growth inhibition, hits give high values. In short, it runs like this:
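A DNA repair-deficient yeast mutant serves as the test organism; compound-induced growth inhibition is calculated against vehicle-treated cells.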

Experiment [2] is described as follows: NCI Yeast Anticancer Drug Screen. Data for the mec2-1 strain (AID 157). Particulars: S. cerevisiae mec2-1 strain, hits give high values. In short, it runs like this: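 Each compound was tested on mec2-1 yeast, a strain altered in DNA damage repair or cell cycle control. Growth inhibition is reported relative to vehicle.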
Experiment [3] in a line: NCI Yeast Anticancer Drug Screen. Data for the sgs1 mgt1 strain (AID 161).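 Further: 0% = growth of cultures given vehicle only.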 Particulars: S. cerevisiae sgs1 mgt1 strain, hits give high values. In short, it runs like this:
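Genetically altered yeast, compound exposure, growth inhibition relative to vehicle.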

A short description of experiment [4]: NCI Yeast Anticancer Drug Screen. Data for the cln2 rad14 strain (AID 165).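 Further: 0% = growth equal to vehicle treated cultures.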 Particulars: S. cerevisiae cln2 rad14 strain, hits give high values. In short, it runs like this: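 Test compounds were added to cln2 rad14 yeast cultures; inhibition of growth was then determined by comparison with vehicle treatment.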
The nature of experiment [5]: NCI Yeast Anticancer Drug Screen. Data for the bub3 strain (AID 167). Particulars: S. cerevisiae bub3 mutant strain, hits give high values. In short, it runs like this: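 Inhibition values come from growth of compound-treated mutant yeast normalised to vehicle-treated controls.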
The nature of experiment [6]: NCI Yeast Anticancer Drug Screen. Data for the mlh1 rad18 strain (AID 175). Particulars: S. cerevisiae mlh1 rad18 strain growth inhibition, hits give high values. In short, it runs like this: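 Inhibition values reflect reduced growth of mutant yeast versus vehicle-treated controls following compound exposure; the mutations affect DNA damage repair.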
Where [7] appears, read: at 5.0 µM (retest, dose inferred, filed as 0.5).
Where [8] appears, read: at 50.0 µM (retest, dose inferred, filed as 5.0).

With `C[n+]1c(/C=C/c2ccc(O)c(O)c2)[se]c2ccccc21`, the growth inhibition in experiment [1] (setting [7]) is 12%; in experiment [1] (setting [8]) it was 72% (active); in experiment [1] (at 50.0 µM), 77.7% (active); in experiment [2] (setting [7]) it was 3%; in experiment [2] (setting [8]) it was 80% (active); in experiment [2] (at 50.0 µM), 70.6% (active). Further, the growth inhibition in experiment [3] (setting [7]) is 48%; in experiment [3] (setting [8]), 81% (active); in experiment [3] (at 50.0 µM), 82.7% (active); in experiment [4] (setting [7]) it was 19%; in experiment [4] (setting [8]), 53%; in experiment [4] (at 50.0 µM) it was 66.9%. Besides, the growth inhibition is -3% in experiment [5] (setting [7]); 61% in experiment [5] (setting [8]); 56.1% in experiment [5] (at 50.0 µM); 18% in experiment [6] (setting [7]); 80% (active) in experiment [6] (setting [8]); 77% (active) in experiment [6] (at 50.0 µM).

As for `c1ccc(P(CCP(c2ccccc2)c2ccccc2)CCP(c2ccccc2)c2ccccc2)cc1`, the growth inhibition in experiment [1] (setting [7]) is 98% (active); in experiment [1] (setting [8]), 98% (active); in experiment [1] (at 50.0 µM), 92.3% (active); in experiment [2] (setting [7]), 94% (active); in experiment [2] (setting [8]), 94% (active); in experiment [2] (at 50.0 µM) it was 93% (active). For the same molecule, the growth inhibition is 92% (active) in experiment [3] (setting [7]); 92% (active) in experiment [3] (setting [8]); 91% (active) in experiment [3] (at 50.0 µM); 84% (active) in experiment [4] (setting [7]); 84% (active) in experiment [4] (setting [8]); 5.95% in experiment [4] (at 50.0 µM). For the same molecule, the growth inhibition in experiment [5] (setting [7]) was 96% (active); in experiment [5] (setting [8]) it was 96% (active); in experiment [5] (at 50.0 µM), 92.8% (active); in experiment [6] (setting [7]), 95% (active); in experiment [6] (setting [8]) it was 95% (active); in experiment [6] (at 50.0 µM), 91.8% (active).

Regarding `O=C(O)Cc1ccc2c(c1)OCO2.[Ag]`, the growth inhibition in experiment [1] (setting [7]) was 99% (active); in experiment [1] (setting [8]), 93% (active); in experiment [1] (at 50.0 µM) it was 96% (active); in experiment [2] (setting [7]) it was 99% (active); in experiment [2] (setting [8]), 95% (active); in experiment [2] (at 50.0 µM), 97% (active). Further, the growth inhibition in experiment [3] (setting [7]) was 99% (active); in experiment [3] (setting [8]) it was 94% (active); in experiment [3] (at 50.0 µM), 96.6% (active); in experiment [4] (setting [7]) it was 99% (active); in experiment [4] (setting [8]), 94% (active); in experiment [4] (at 50.0 µM), 90.2% (active). The growth inhibition was 99% (active) in experiment [5] (setting [7]); 93% (active) in experiment [5] (setting [8]); 93.3% (active) in experiment [5] (at 50.0 µM); 99% (active) in experiment [6] (setting [7]); 93% (active) in experiment [6] (setting [8]); 94.4% (active) in experiment [6] (at 50.0 µM).

In the case of `CC(C)NCC(O)c1ccccc1Cl` (stereo not given), the growth inhibition is 3% in experiment [1] (setting [7]); 2% in experiment [1] (setting [8]); 5.4% in experiment [1] (at 50.0 µM); 2% in experiment [2] (setting [7]); -2% in experiment [2] (setting [8]); -11.3% in experiment [2] (at 50.0 µM). In addition, the growth inhibition in experiment [3] (setting [7]) was 0%; in experiment [3] (setting [8]) it was 3%; in experiment [3] (at 50.0 µM) it was -3.35%; in experiment [4] (setting [7]) it was 0%; in experiment [4] (setting [8]), -2%; in experiment [4] (at 50.0 µM), 32.9%. In addition, the growth inhibition in experiment [5] (setting [7]) is -2%; in experiment [5] (setting [8]), -4%; in experiment [5] (at 50.0 µM), -6.2%; in experiment [6] (setting [7]) it was 8%; in experiment [6] (setting [8]), 3%; in experiment [6] (at 50.0 µM) it was 14.1%.

As for `Nc1ccc2cc(Br)ccc2c1`, the growth inhibition is -11% in experiment [1] (setting [7]); 26% in experiment [1] (setting [8]); 75.5% (active) in experiment [1] (at 50.0 µM); -2% in experiment [2] (setting [7]); 10% in experiment [2] (setting [8]); 30.6% in experiment [2] (at 50.0 µM). Further, the growth inhibition in experiment [3] (setting [7]) was -10%; in experiment [3] (setting [8]), 11%; in experiment [3] (at 50.0 µM), 46.6%; in experiment [4] (setting [7]) it was -31%; in experiment [4] (setting [8]), -9%; in experiment [4] (at 50.0 µM) it was 31.1%. For the same molecule, the growth inhibition in experiment [5] (setting [7]) was -8%; in experiment [5] (setting [8]), 14%; in experiment [5] (at 50.0 µM), 45.9%; in experiment [6] (setting [7]), -16%; in experiment [6] (setting [8]), 20%; in experiment [6] (at 50.0 µM), 57.4%.
